Our source for the outcome and AC50 values is PubChem BioAssay (EPA / NIEHS).

The target in assay [1] is human Dopamine Receptor D4.4 (DRD4.4), DRD4 (gene 1815) (UniProt P21917). The experiment in a line: NVS_GPCR_hDRD4.4: NovaScreen (NVS) G Protein-Coupled Receptor Assay for human Dopamine Receptor D4.4 (DRD4.4) (AID 2283264). A digest of the protocol: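 Filter-binding assay with a tritiated or iodinated ligand, cell-free receptor prepared from CHO, 1 hour. Loss of bound radioactivity versus DMSO; single 25 uM duplicate screen, then concentration-response for actives.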

Assay [2] concerns the target human Dopamine Receptor D2 (DRD2), DRD2 (gene 1813) (UniProt P14416). The assay can be described thus: NVS_GPCR_hDRD2s: NovaScreen (NVS) G Protein-Coupled Receptor Assay for human Dopamine Receptor D2 (DRD2) (AID 2283266). Here is the method: (§1) NVS_GPCR_hDRD2s is a biochemical, single-readout assay that uses extracted gene-proteins from CHO in a cell-free assay. Measurements were taken 1.5 hours after chemical dosing in a 96-well plate.NVS_GPCR_hDRD2s is one of one assay component(s) measured or calculated from the NVS_GPCR_hDRD2s assay. It is designed to make measurements of radioligand binding, a form of binding reporter, as detected with scintillation counting signals by Filter-based radiodetection technology.Data from the assay component NVS_GPCR_hDRD2s was analyzed into 1 assay endpoint. This assay endpoint, NVS_GPCR_hDRD2s, was analyzed in the positive analysis fitting direction relative to DMSO as the negative control and baseline of activity. […] Furthermore, this assay endpoint can be referred to as a primary readout, because the performed assay has only produced 1 assay endpoint. […]
(§2) Binding assays used specific radioligands (tritiated, iodinated) with non-radioactive competitive displacement ligands in agonist or antagonist protocols (as indicated) and various reference compounds and inhibitors to titrate specific binding to receptors and transporters. Most enzyme assays (CYPs, kinases, phosphatases, proteases, HDACs) used recombinant protein and specific substrates (fluorescence mostly, some colorimetric and radioactive) and inhibitors, followed by a biochemical separation of substrate and product. […]

In assay [3] the target is human Endothelin Receptor Type A (ETA), EDNRA (gene 1909) (UniProt P25101). The assay can be described thus: NVS_GPCR_hETA: NovaScreen (NVS) G Protein-Coupled Receptor Assay for human Endothelin Receptor Type A (ETA) (AID 2283265). Put shortly: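 Binding of radioligand to membrane protein extracted from SH-SY5Y cells was read by filtration and scintillation after 3 h. Compounds were screened at 25 uM in duplicate, with hits followed up in singleton concentration series to 50 uM.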

Assay [4] concerns the target Muscarinic acetylcholine receptor M1 (Homo sapiens) (UniProt P11229). The experiment in a line: NVS_GPCR_hM1: NovaScreen (NVS) G Protein-Coupled Receptor Assay for human Muscarinic, M1 Receptor (AID 2283270). Here is the method: as §1, with “NVS_GPCR_hM1” for “NVS_GPCR_hDRD2s”, “1 hour” for “1.5 hours”, “plate.NVS_GPCR_hM1” for “plate.NVS_GPCR_hDRD2s”, “NVS_GPCR_hM1,” for “NVS_GPCR_hDRD2s,”
as §2

Assay [5] addresses Muscarinic acetylcholine receptor M3 (Homo sapiens) (UniProt P20309). The experiment in a line: NVS_GPCR_hM3: NovaScreen (NVS) G Protein-Coupled Receptor Assay for human Muscarinic, M3 Receptor (AID 2283272). A digest of the protocol:
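Radioligand displacement binding on human M3 receptor in CHO-derived membranes, 1 h incubation, filter-based scintillation counting. Primary screen in duplicate at 25 uM; actives followed up in concentration series; loss of signal versus DMSO.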

The target of assay [6] is human Endothelin Receptor Type B (ETB), EDNRB (gene 1910) (UniProt P24530). The experiment in a line: NVS_GPCR_hETB: NovaScreen (NVS) G Protein-Coupled Receptor Assay for human Endothelin Receptor Type B (ETB) (AID 2283267). A digest of the protocol: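 Filter-based scintillation readout of radioligand displacement, 4 h, using membranes from human astrocytoma cells. Actives from a 25 uM duplicate screen were retested in concentration-response (top 50 uM) relative to DMSO baseline.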

Records with an inconclusive call do not appear. Calls of active or inactive are those of the source. Rule for the calls: active = hit-call score of the fitted dose curve at least 0.9, where 1 is the maximum; inconclusive = response in the unintended direction; inactive = score below 0.9.

Sequence of human Dopamine Receptor D2 (DRD2), DRD2 (gene 1813) (P14416 whole entry, looked up): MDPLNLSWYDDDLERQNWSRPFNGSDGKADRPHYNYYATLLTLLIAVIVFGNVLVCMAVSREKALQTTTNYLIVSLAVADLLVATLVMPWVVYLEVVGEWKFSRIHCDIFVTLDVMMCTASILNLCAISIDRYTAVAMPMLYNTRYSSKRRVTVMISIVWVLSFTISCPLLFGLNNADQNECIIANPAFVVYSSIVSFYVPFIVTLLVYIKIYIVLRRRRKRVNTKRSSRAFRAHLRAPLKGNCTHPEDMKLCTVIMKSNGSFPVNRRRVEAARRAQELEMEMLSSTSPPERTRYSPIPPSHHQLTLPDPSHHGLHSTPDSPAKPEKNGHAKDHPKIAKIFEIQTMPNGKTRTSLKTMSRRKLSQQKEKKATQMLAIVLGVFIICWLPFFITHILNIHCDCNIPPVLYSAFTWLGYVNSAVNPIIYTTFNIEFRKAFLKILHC
Sequence of Muscarinic acetylcholine receptor M3 (Homo sapiens) (P20309 whole entry, looked up): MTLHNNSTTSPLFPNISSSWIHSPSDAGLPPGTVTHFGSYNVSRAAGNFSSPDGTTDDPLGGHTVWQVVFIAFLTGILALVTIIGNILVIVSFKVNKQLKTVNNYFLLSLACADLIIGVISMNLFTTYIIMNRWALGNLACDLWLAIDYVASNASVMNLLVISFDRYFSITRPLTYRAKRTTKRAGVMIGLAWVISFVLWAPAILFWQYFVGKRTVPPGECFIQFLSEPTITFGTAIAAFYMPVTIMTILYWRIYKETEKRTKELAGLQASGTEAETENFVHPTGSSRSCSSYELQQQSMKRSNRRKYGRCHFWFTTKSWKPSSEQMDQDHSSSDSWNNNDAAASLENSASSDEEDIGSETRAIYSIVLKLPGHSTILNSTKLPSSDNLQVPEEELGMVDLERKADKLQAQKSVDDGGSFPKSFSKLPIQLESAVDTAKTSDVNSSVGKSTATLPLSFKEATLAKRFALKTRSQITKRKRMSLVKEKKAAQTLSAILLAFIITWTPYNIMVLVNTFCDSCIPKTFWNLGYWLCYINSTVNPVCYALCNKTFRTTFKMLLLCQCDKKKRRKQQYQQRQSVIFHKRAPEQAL
Sequence of Muscarinic acetylcholine receptor M1 (Homo sapiens) (P11229 whole entry, looked up): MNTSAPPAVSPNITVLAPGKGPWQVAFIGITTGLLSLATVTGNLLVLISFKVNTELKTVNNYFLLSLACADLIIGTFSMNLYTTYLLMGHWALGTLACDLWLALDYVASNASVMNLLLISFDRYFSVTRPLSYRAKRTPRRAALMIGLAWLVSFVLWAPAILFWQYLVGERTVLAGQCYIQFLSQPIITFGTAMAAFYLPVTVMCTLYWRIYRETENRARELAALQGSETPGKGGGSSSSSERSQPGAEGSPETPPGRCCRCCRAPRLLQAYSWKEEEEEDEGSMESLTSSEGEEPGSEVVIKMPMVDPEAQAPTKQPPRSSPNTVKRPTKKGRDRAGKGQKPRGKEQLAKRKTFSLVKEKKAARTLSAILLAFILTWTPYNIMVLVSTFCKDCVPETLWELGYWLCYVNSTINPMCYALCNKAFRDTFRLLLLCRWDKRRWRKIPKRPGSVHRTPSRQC
Sequence of human Endothelin Receptor Type A (ETA), EDNRA (gene 1909) (P25101 whole entry, looked up): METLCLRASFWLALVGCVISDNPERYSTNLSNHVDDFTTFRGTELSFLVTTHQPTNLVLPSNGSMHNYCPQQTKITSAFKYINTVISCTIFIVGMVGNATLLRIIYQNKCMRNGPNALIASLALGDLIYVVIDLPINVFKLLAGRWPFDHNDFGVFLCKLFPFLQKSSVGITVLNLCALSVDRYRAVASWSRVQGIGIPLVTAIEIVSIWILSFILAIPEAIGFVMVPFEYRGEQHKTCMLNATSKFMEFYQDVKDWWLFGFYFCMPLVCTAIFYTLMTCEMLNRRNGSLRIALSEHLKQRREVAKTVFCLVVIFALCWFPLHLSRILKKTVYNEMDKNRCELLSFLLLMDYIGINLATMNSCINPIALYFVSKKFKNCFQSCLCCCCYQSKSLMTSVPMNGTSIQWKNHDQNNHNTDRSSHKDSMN
Sequence of human Endothelin Receptor Type B (ETB), EDNRB (gene 1910) (P24530 whole entry, looked up): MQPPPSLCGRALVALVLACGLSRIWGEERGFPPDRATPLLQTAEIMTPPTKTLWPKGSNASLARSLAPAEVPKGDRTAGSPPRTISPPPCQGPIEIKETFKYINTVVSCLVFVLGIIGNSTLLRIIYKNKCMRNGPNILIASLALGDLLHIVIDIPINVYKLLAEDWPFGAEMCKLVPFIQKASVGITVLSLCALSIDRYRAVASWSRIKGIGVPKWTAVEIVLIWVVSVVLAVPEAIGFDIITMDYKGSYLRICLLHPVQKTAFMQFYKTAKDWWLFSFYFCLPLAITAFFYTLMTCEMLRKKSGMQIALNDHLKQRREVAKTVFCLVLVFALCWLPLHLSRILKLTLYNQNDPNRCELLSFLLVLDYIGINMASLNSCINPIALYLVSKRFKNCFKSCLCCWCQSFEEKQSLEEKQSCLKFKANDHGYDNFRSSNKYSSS
Sequence of human Dopamine Receptor D4.4 (DRD4.4), DRD4 (gene 1815) (P21917 whole entry, looked up): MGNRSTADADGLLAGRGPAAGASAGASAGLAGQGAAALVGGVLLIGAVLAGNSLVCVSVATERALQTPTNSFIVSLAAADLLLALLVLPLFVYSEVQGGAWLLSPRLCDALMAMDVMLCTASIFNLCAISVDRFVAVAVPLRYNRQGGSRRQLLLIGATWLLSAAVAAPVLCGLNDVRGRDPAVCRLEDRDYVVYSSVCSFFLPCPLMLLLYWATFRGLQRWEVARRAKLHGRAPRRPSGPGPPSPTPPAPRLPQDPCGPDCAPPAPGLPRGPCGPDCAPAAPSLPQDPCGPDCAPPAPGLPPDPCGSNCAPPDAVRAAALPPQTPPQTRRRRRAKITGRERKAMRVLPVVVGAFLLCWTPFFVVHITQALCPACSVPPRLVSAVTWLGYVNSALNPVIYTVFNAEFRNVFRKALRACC

Turning to `Cc1ccc(-c2c(Cl)nc(C#N)n2S(=O)(=O)N(C)C)cc1`, the compound was called inactive in assay [1] and in assay [2].

Consider `C=CCC1=C(C)C(OC(=O)C2C(C=C(C)C)C2(C)C)CC1=O` (stereo not drawn), for which the call in assay [3] was inactive.

In the case of `COc1ccc(C(c2ccc(OC)cc2)C(Cl)(Cl)Cl)cc1`, the outcome in assay [2], in assay [4] and in assay [5] was inactive.

Regarding `CC1COC(Cn2cncn2)(c2ccc(Oc3ccc(Cl)cc3)cc2Cl)O1` (stereo not drawn), the result in assay [6] was inactive.

As usually defined, the AC50 is the concentration at which the activity in the assay is half-maximal. With `CCCC1COC(Cn2cncn2)(c2ccc(Cl)cc2Cl)O1` (stereo not drawn), in assay [5], the AC50 is 4.96 µM (active).
